Results: PubChem BioAssay (NCATS)
Where “and” joins values, the source holds several entries; their conditions need not be identical. Equal values may be shown once. Inconclusive results are not listed. Calls of active or inactive are those of the source. The call rests on the fitted dose curve; in most records, active means well fitted curve in the direction sought with a large enough effect; inconclusive means small, poorly fitted or top-dose-only effect, or another doubt; inactive means no such curve, though single readings can be large; an effect the other way counts as inactive or inconclusive.

Tests used:
[1] = SW1088 Cancer Cell Toxicity qHTS against the NCATS CANVASS Library (AID 1347350); further: nearly all actives have a fitted effect of over 75% in size; further: potency means the concentration at half of the fitted maximal effect
Outline: (§1)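 Step one: seed 1000 cells per well. Step two: incubate 4 h. Step three: add test compounds in 11 concentrations. Step four: culture 72 h, then add CellTiter-Glo and record luminescence after 15min.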

[2] = A2780 Cisplatin Sensitive Ovarian Cancer Cell Toxicity qHTS against the NCATS CANVASS Library (AID 1347353); further: nearly all actives have a fitted effect of over 60% in size; further: potency means the concentration at half of the fitted maximal effect
Outline: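 750 cells/well, 4 h settle; 11-pt cpd titration; 72 h, 37 °C, 5% CO2; ATPLite 10 min RT; luminescence read.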

[3] = HEK-293 Cancer Cell Toxicity qHTS against the NCATS CANVASS Library (AID 1347355); further: nearly all actives have a fitted effect of over 65% in size; further: potency means the concentration at half of the fitted maximal effect
Outline: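 1000 cells/well, 4 h pre-incubation 37 °C/5% CO2; 11-pnt titration; 72 h; CellTiter-Glo 15 min RT, luminescence.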

[4] = test system: NAD(P)H diaphorase (Clostridium kluyveri); experiment: Diaphorse counterscreen qHTS: Assay Interference Panel against the NCATS CANVASS Library (AID 1347362)
Outline: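 Counterscreen for coupling-enzyme interference: resorufin fluorescence from resazurin/NADH turnover, read after 5 min at room temperature. Compounds were tested over an 11-point series after 15 min dark preincubation with diaphorase in PBS-Tween.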

[5] = target: Luciferin 4-monooxygenase (Photinus pyralis) (UniProt P08659); experiment: Firefly luciferase counterscreen qHTS: Assay Interference Panel against the NCATS CANVASS Library (AID 1347363); further: series mostly up to about 57 µM
Luciferin 4-monooxygenase (Photinus pyralis), sequence (P08659 whole entry, looked up): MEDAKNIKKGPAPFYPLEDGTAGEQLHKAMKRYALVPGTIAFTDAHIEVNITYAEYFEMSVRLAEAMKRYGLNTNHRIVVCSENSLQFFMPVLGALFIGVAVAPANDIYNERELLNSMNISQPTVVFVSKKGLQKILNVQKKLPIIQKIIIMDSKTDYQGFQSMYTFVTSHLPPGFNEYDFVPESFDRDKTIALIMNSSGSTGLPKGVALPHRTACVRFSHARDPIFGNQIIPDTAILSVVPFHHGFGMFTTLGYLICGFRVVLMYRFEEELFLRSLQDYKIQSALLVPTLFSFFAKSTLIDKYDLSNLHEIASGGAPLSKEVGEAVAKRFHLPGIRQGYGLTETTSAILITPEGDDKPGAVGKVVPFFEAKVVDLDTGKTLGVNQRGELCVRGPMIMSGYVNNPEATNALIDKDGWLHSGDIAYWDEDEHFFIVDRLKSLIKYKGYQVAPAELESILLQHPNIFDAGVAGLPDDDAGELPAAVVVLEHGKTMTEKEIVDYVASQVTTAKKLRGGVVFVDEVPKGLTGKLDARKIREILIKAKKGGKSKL
Outline: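 Luminescence inhibition readout: compounds (11-point qHTS) sat 15 min at room temperature with substrate mix (0.013 mM luciferin and ATP), then firefly luciferase was added and signal read 5 min later.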

[6] = KB-8-5-11 Cancer Cell Toxicity qHTS against the NCATS CANVASS Library (AID 1347364); further: nearly all actives have a fitted effect of over 75% in size; further: potency means the concentration at half of the fitted maximal effect
Outline: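 CellTiter-Glo luminescence after 72 h exposure; 500 KB-8-5-11 cells/well, DMEM/10% FBS, 37C, 5% CO2; compounds in 11-pt qHTS. Follow-up confirmation included medium with 1uM tariquidar.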

[7] = qHTS for ATAD5 Antagonist screened against the NCATS CANVASS Library (AID 1347370); further: nearly all actives have a fitted effect of over 65% in size; further: potency means the concentration at half of the fitted maximal effect
Outline: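 HEK293T-ATAD5 luc reporter, 2000 cells/well; 5hr attach; cpd + 10 uM 5-FUrd; 16hr 37C, 5% CO2. Readouts: CellTiter-Fluor fluorescence (1hr), then Amplite luciferase luminescence (30min RT).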

[8] = J3T Cancer Cell Toxicity qHTS against the NCATS CANVASS Library (AID 1347371); further: potency means the concentration at half of the fitted maximal effect
Outline: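 Dog glioma J3T, 500 cells/well; cpd 11-pt qHTS; 72 hr, 37C/5% CO2; CellTiterGlo ATP luminescence readout.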

[9] = qHTS for Hypoxia signaling pathway (HIF-1) antagonists against the NCATS CANVASS Library (AID 1347374); further: nearly all actives have a fitted effect of over 60% in size; further: potency means the concentration at half of the fitted maximal effect
Outline: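 Beta-lactamase reporter under HRE control in ME-180 cells; CoCl2 stimulus (60 uM solution as added), compounds 11-pt qHTS, 17 h 37C. CCF4 dye 2 h RT, 460/530 nm emission. CellTiter-Glo viability in same wells.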

[10] = 10-beta competent E. coli microbial cell viability qHTS against the NCATS CANVASS Library (AID 1347376); further: series mostly up to about 46 µM
Outline: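 Luminescence from BacTiter-Glo ATP detection served as the viability read-out; bacteria (0.2 OD) had been incubated overnight at 37C with pin-transferred compounds at 11 concentrations.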

[11] = Inflammasome Signaling qHTS Counterscreen: IL-1-beta AlphaLISA counterscreen against the NCATS CANVASS Library (AID 1347381);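 further: cell-free check with purified IL-1β in medium and no THP-1 cells; series mostly up to about 57 µM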
Outline: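 Here, no cellular stimulation occurs; compounds in an 11-point series meet 4 pg purified IL-1-beta directly. Bead-based AlphaLISA detection follows (1 h acceptor/antibody, then 30 min donor, dark, room temperature), with excitation at 680 nm.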

[12] = Cytotoxicity qHTS for assessment of Hepg2 cells membrane integrity screened against the NCATS CANVASS Library (AID 1347387)
Outline: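 LDH release read by fluorescence (560 nm ex/590 nm em) after CytoTox-ONE addition and 10 min RT; signal tracks lysed cells. HepG2, 2000 cells/well, plated overnight; compound 5 hr, 37C, 5% CO2, final 0.59 nM - 46 uM, 11 points.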

[13] = qHTS for Activators of p53 Stress Response Pathway screened against the NCATS CANVASS Library (AID 1347388); further: potency means the concentration at half of the fitted maximal effect
Outline: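 Beta-lactamase reporter driven by p53 response elements in HCT-116 cells, read as the 460 nm/530 nm emission ratio after CCF4 loading, following 16 h of exposure to an 11-point series. Cell viability was measured in the same wells by CellTiter-Glo luminescence.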

[14] = qHTS assay for small molecule disruptors of mitochondrial membrane potential screened against the NCATS CANVASS Library (AID 1347389); further: nearly all actives have a fitted effect of over 60% in size; further: potency means the concentration at half of the fitted maximal effect
Outline: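 Red/green fluorescence ratio read-out: J-aggregates ex 540/em 590 nm, monomers ex 490/em 535 nm. HepG2, 1 hr compound treatment, then 30 min Mito-MPS dye at 37C. 11-pt qHTS concentration series.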

[15] = qHTS for activators of Nrf2/ARE signaling pathway screened against the NCATS CANVASS Library (AID 1347391); further: nearly all actives have a fitted effect of over 60% in size; further: potency means the concentration at half of the fitted maximal effect
Outline: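 HepG2 ARE-bla; cpd 11-pt qHTS, 16 h 37C/5% CO2; CCF4 substrate 2 h RT; read ex 405 / em 460 + 530 nm. Viability by CellTiter-Glo luminescence, 30 min RT.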

[16] = qHTS for inhibitors of ER calcium dysfunction: SERCaMP assay screened against the NCATS CANVASS Library (AID 1347393); further: nearly all actives have a fitted effect of over 40% in size; further: potency means the concentration at half of the fitted maximal effect
Outline: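 Thapsigargin-induced ER calcium depletion drives GLuc-SERCaMP secretion from SH-SY5Y cells; compounds given 16 h beforehand were scored by lowered coelenterazine luminescence after 4 h challenge.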

[17] = qHTS for inhibitors of Wild type Zika virus screened against the NCATS CANVASS Library (AID 1347396);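 further: ATP luminescence of surviving cells so rescue from viral cell killing; series mostly up to about 46 µM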
Outline: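 Luminescent CellTiter Glo read-out of virus-induced cytotoxicity, 72 h post-infection, in Vero 766 cells. Compounds were tested at 11 concentrations; uninfected, vehicle-treated wells defined 100% inhibition.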

[18] = Redox Reaction Profiling qHTS: Assay Interference Panel against the NCATS CANVASS Library (AID 1347401)
Outline: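 Redox-cycling liability assessed as DTT-driven conversion of resazurin (5 uM, with 200 uM DTT, HEPES pH 7.3) to fluorescent resorufin. Fluorescence at 525/598 nm measured initially and after 15 min dark incubation.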

[19] = OV-KATE Cancer Cell Toxicity qHTS against the NCATS CANVASS Library (AID 1347345); further: potency means the concentration at half of the fitted maximal effect
Outline: as §1

Measured: Potency

CO[C@@H]1[C@H](O)[C@@H](C)O[C@@H](OC[C@@H]2C(C)OC(=O)/C=C/[C@H](C)C(O[C@@H]3O[C@H](C)CC4(OC(=O)O[C@@H]4C)C3O)[C@@H](C)CC(C)C(=O)/C=C/[C@H]3OC23)[C@@H]1OC (some centres undefined)
active: [2] 11.8 µM | [3] 20.9 µM | [7] 16.6 µM | [8] 13.2 µM | [9] 18.8 µM | [15] 3.71 µM | [16] 8.6 µM
not listed: [19]
inactive: all other assays above

CC(C)[C@@H]1CC(=O)c2coc3c2[C@H]1C[C@@H](C)C3=O
inactive: [19] | [4] | [7] | [8] | [10] | [11] | [13] | [16] | [17] | [18]

COc1cc2c(cc1OC)[C@@H](c1ccc3c(c1)OCO3)C(C)[C@@H](C)C2=O (some centres undefined)
inactive: [19] | [4] | [8] | [9] | [10] | [11] | [13] | [14] | [18]
active: [7] 11.7 µM | [16] 34.3 µM

COC(=O)[C@@]1(C)CCC[C@]2(C)c3cc(OC)ccc3CC[C@@H]12
not listed: [1] | [12] | [14]
inactive: all other assays above

CC1=C[C@H]2[C@H]3C(=O)C(c4ccc(O)cc4)=C[C@@]3(c3ccc(O)cc3)[C@@H]1C(=O)[C@]2(C)O
active: [2] 0.418 µM | [3] 0.235 µM | [6] 3.72 µM | [13] 0.331 µM
not listed: [8] | [12] | [15] | [17]
inactive: all other assays above

C/C(=C\[C@H](C)C(=O)C[C@H](O)CC1CC(=O)NC(=O)C1)[C@@H]1OC(=O)CCCC/C=C/[C@@H](O)C[C@@H]1C
active: [2] 2.35 µM | [3] 9.35 µM | [7] 7.41 µM | [9] 4.2 µM | [15] 7.41 µM
inactive: [1] | [4] | [6] | [10] | [14] | [16] | [17] | [18]

CN1CCc2cc3c(c4c2C1(C)C(=O)c1cc(O)ccc1-4)OCO3 (centres undefined)
active: [3] 18.7 µM | [6] 23.5 µM | [7] 13.2 µM | [9] 13.3 µM | [16] 19.3 µM
not listed: [2] | [10] | [12] | [19]
inactive: all other assays above

C=C1C[C@H]2O[C@@H]3[C@@H]4[C@H](CC[C@@](C)(O)[C@@H]42)[C@H](C)COC3(C)[C@@H](OC(=O)CCCCCCC)C[C@H]1O (some centres undefined)
active: [3] 23.5 µM | [15] 20.9 µM
not listed: [1] | [2] | [4] | [6] | [9] | [16] | [19]
inactive: all other assays above

C[C@H]1CCC2(OC1)O[C@H]1C[C@H]3[C@@H]4CC(=O)[C@]5(O)C[C@H](O)CC[C@@]5(C)[C@H]4CC[C@@]3(C)[C@H]1[C@H]2C (some centres undefined)
inactive: [19] | [4] | [5] | [7] | [8] | [11] | [12] | [14] | [18]
active: [13] 23.4 µM | [15] 2.09 µM

C/C1=C/[C@@H](C)[C@H](O)C/C=C/CC/C=C/C(=O)O[C@@H]1[C@H](C)C(=O)CCCC1CC(=O)NC(=O)C1
active: [2] 10.5 µM | [3] 20.9 µM | [7] 20.9 µM | [9] 18.8 µM
not listed: [8] | [15] | [18]
inactive: all other assays above

C=C1C(=O)O[C@H]2[C@H]1CCC(C)=C1CC[C@@](C)(O)[C@@H]12
inactive: [4] | [5] | [10] | [12] | [13] | [17] | [18]
active: [19] 11.8 µM | [1] 14.9 µM | [2] 4.18 µM | [3] 9.35 µM | [6] 23.5 µM | [15] 0.186 µM | [16] 2.72 µM

CC[C@@H]1[C@H](C)[C@H](c2cc(OC)c(OC)cc2OC)[C@@H](C)[C@H](c2cc(OC)c(OC)cc2OC)[C@]12C=C(OC)C(=O)C=C2OC
inactive: [5] | [8] | [11] | [15]
active: [1] 21.1 µM | [3] 26.4 µM | [7] 23.4 µM

COc1cc2oc3ccccc3c(=O)c2cc1OC
active: [15] 3.41 µM
not listed: [2] | [3] | [5] | [6] | [13] | [16] | [18]
inactive: all other assays above

C/C=C/c1cc2c(c(=O)o1)C(=O)[C@@H](O)[C@H](C)O2
active: [2] 2.35 µM | [3] 9.35 µM | [8] 26.4 µM | [9] 14.9 µM | [13] 37.1 µM | [15] 4.67 µM
inactive: [4] | [5] | [10] | [12] | [14] | [17] | [18]

CC[C@@H](c1cc(OC)c(OC)cc1OC)[C@H](C)[C@@H](/C(C)=C/c1cc(OC)c(OC)cc1OC)c1cc(OC)c(OC)cc1OC
active: [1] 11.9 µM | [2] 14.8 µM and 20.9 µM | [3] 16.6 µM | [7] 13.2 µM | [14] 23.4 µM and 20.9 µM | [16] 2.43 µM and 19.3 µM
not listed: [4] | [9] | [15]
inactive: all other assays above
